The record followed here is the supplement of paper PMC10338343.

± gives the standard deviation.

This experiment concerns MILI (PIWIL2) piRISC loaded with L1MC piRNA (26 nt). Put plainly: pre-steady-state target cleavage rate (min^-1); guide: L1MC piRNA 5'p-UAACUAAAUACUAUGCAAGCUGUAGG; MIWI and MILI are mouse PIWI proteins and EfPiwi is from a freshwater sponge; tags in brackets are library labels; higher = faster piRNA-guided slicing of the target. A digest of the protocol:
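The pre-steady-state cleavage rate came from a burst-and-steady-state fit to pooled data from three Cleave-'n-Seq trials, in which uncleaved targets were sequenced and normalised to depth and to weakly complementary targets. Each reaction held 0.1 nM transcribed, DNA-blocked target RNA library and 1 nM active affinity-purified piRISC carrying one synthetic guide, with or without 500 nM GTSF1 partner protein, in HEPES–potassium acetate buffer at 33 °C for 0–8 or 0–960 min. k3 was capped at 0.0001 min^-1.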

The mark [1] stands for this setting: auxiliary factor: 500 nM mouse GTSF1.
The mark [2] stands for this setting: auxiliary factor: none (no GTSF1).

Turning to UCCUGGAACAGCUUGCUUAGUUUUUAGUUA, the “pre-steady-state target cleavage rate” value is, setting by setting: under setting [1], 0.0579 ± 0.012; under setting [2], 0.00375 ± 0.0024.

As for UCCUGGAUGAGCUUGCUUAGUAUUUUGUUA, the “pre-steady-state target cleavage rate” value reads like this: under setting [1], 0.138 ± 0.021; under setting [2], 0.00587 ± 0.0022.

For the sequence UCCUGGUACAGCUUGGUUAGUAUUUAGUAA, the “pre-steady-state target cleavage rate” value turned out to be 0.159 ± 0.038 under setting [1] and 0.01 ± 0.0031 under setting [2].

On to UCCUGCUAGAGCUUGCAUAGUAUUUACUUA, for which the “pre-steady-state target cleavage rate” value turned out to be 0.175 ± 0.042 under setting [1] and 0.00284 ± 0.0026 under setting [2].

On to UCCUGGAUGUGCUAGCAUAGUAUUUUGUUA, for which the “pre-steady-state target cleavage rate” value is, setting by setting: under setting [1], 0.0587 ± 0.011; under setting [2], 0.00334 ± 0.0025.

Take UCCUGGAUCAGGUAGCAUAGUAUUUAGUUA: the “pre-steady-state target cleavage rate” value is, setting by setting: under setting [1], 0.118 ± 0.013; under setting [2], 0.00574 ± 0.0022.

UCCUGGAUGUCGUAUGCAUAGUAUUUAGUUA: the “pre-steady-state target cleavage rate” value came to 0.0833 ± 0.012 under setting [1] and 0.00487 ± 0.0028 under setting [2].

Turning to UCCUGGAUGUCGAUGCAUAGUGUUUAGUUA, the “pre-steady-state target cleavage rate” value was determined as 0.0372 ± 0.0094 under setting [1] and 0.0049 ± 0.0026 under setting [2].

Take UCCUGGAUGAGCAAGCAUAGUAUUUAGUUA: the “pre-steady-state target cleavage rate” value under setting [1] stood at 0.12 ± 0.014 and the “pre-steady-state target cleavage rate” value under setting [2] came out at 0.00601 ± 0.0021.

Turning to UCCUGGAUGUGCUUGCAUAGUUUUUAGUAA, the “pre-steady-state target cleavage rate” value is 0.0109 ± 0.0049 under setting [1] and 0.00391 ± 0.0027 under setting [2].

For “UCCUGCUACAGCUUGCAUAGUAUUUAGUUU [g2:g25:cont:t1U]”, the “pre-steady-state target cleavage rate” value by setting is: under setting [1], 0.315 ± 0.022; under setting [2], 0.0127 ± 0.0035.

With UCCUGGAUGAGCUUGCUAUGUAUUUAGUUA, the “pre-steady-state target cleavage rate” value turned out to be 0.00711 ± 0.0026 under setting [1] and 0.00524 ± 0.0027 under setting [2].

As to UCCUGGAUCAGCUUGCAUAGAUUUUAGUUA, the “pre-steady-state target cleavage rate” value reads like this: under setting [1], 0.0267 ± 0.007; under setting [2], 0.00395 ± 0.0023.

As to UCCUGGAUCAGCUUGCCUAGUAUUUAGUUA, the “pre-steady-state target cleavage rate” value under setting [1] turned out to be 0.234 ± 0.015 and the “pre-steady-state target cleavage rate” value under setting [2] is 0.00686 ± 0.0022.

Take UCCUGCUACAGCUUGCUAUGUAUUUAGUUA: the “pre-steady-state target cleavage rate” value was 0.0638 ± 0.017 under setting [1] and 0.00522 ± 0.0021 under setting [2].

In the case of UCCUGGAUGUCGAAGCAUAGUAUUUAGGUUA, the “pre-steady-state target cleavage rate” value under setting [1] came out at 0.0552 ± 0.0097 and the “pre-steady-state target cleavage rate” value under setting [2] amounted to 0.00259 ± 0.0025.

With UCCUGGAUGUCCUUGGAUAGUAUUUAGUUA, the “pre-steady-state target cleavage rate” value came to 0.153 ± 0.021 under setting [1] and 0.00762 ± 0.0021 under setting [2].

Consider UCCUGGAUGUCGAUGCAUAGUUAUUAGUUA, for which the “pre-steady-state target cleavage rate” value is, setting by setting: under setting [1], 0.00565 ± 0.0033; under setting [2], 0.0042 ± 0.0022.

Take UCCUGGAUGAGCUUGCAUAGUAGUUUAGUUA: the “pre-steady-state target cleavage rate” value runs as follows: under setting [1], 0.115 ± 0.022; under setting [2], 0.0138 ± 0.0039.

For the sequence UCCUCCUACAAGCUUGCAUAGUAUUUAGUUA, the “pre-steady-state target cleavage rate” value under setting [1] is 0.222 ± 0.016 and the “pre-steady-state target cleavage rate” value under setting [2] amounted to 0.00894 ± 0.0024.

Turning to UCCUGGAUCUGCUUGCAUAGUAUUUACUUA, the “pre-steady-state target cleavage rate” value under setting [1] was 0.0527 ± 0.0096 and the “pre-steady-state target cleavage rate” value under setting [2] was determined as 0.00348 ± 0.0027.

On to UCCUGGAUGUGGUUGCAAAGUAUUUAGUUA, for which the “pre-steady-state target cleavage rate” value is 0.0262 ± 0.0077 under setting [1] and 0.00983 ± 0.0026 under setting [2].

For the sequence UCCUGGAUGUCGUUGCAUAGUAUUUAGUUUA, the “pre-steady-state target cleavage rate” value runs as follows: under setting [1], 0.178 ± 0.018; under setting [2], 0.0103 ± 0.0039.

Turning to UCCUGGUACUGCUUGCAUAGUAUUUUGUUA, the “pre-steady-state target cleavage rate” value turned out to be 0.0539 ± 0.019 under setting [1] and 0.00457 ± 0.0034 under setting [2].

For UCCUGGUACAGCUUCGUUAGUAUUUAGUUA, the “pre-steady-state target cleavage rate” value by setting is: under setting [1], 0.128 ± 0.013; under setting [2], 0.00406 ± 0.0022.

For the sequence UCCUGGAUCAGGAAGCAUAGUAUUUAGUAA, the “pre-steady-state target cleavage rate” value is 0.0716 ± 0.014 under setting [1] and 0.00297 ± 0.0022 under setting [2].

For UCCUGGAUGUCGAUUGCAUAGUAUUUAGUUA, the “pre-steady-state target cleavage rate” value is, setting by setting: under setting [1], 0.09 ± 0.012; under setting [2], 0.00748 ± 0.0024.

As for UCCUGGAUGUCCUUAGCAUAGUAUUUAGUUA, the “pre-steady-state target cleavage rate” value stood at 0.0724 ± 0.016 under setting [1] and 0.00307 ± 0.0025 under setting [2].

UCCUGGAUGUCCAUGCAUAGUAUUUAGUUA: the “pre-steady-state target cleavage rate” value is 0.0603 ± 0.016 under setting [1] and 0.00432 ± 0.0026 under setting [2].

In the case of UCCUGGAUCAGCUUGCAUACUAAUUAGUUA, the “pre-steady-state target cleavage rate” value is, setting by setting: under setting [1], 0.0215 ± 0.0055; under setting [2], 0.00367 ± 0.0023.

In the case of UCCUGGAUGUGCUUGCAAGUAUUUAGUUA, the “pre-steady-state target cleavage rate” value under setting [1] was 0.00781 ± 0.0036 and the “pre-steady-state target cleavage rate” value under setting [2] worked out at 0.00503 ± 0.0024.

In the case of UCCUGGAUGUGCUAGCAUUGUAUUUAGUUA, the “pre-steady-state target cleavage rate” value under setting [1] came out at 0.0146 ± 0.0031 and the “pre-steady-state target cleavage rate” value under setting [2] is 0.00365 ± 0.0026.

With UCCUGGAUCAGCUUGCUUUGUAUUUAGUUA, the “pre-steady-state target cleavage rate” value by setting is: under setting [1], 0.11 ± 0.015; under setting [2], 0.0038 ± 0.0028.

For the sequence UCCUGGAUCAGCUUGCACAGUAUUUAGUUA, the “pre-steady-state target cleavage rate” value reads like this: under setting [1], 0.157 ± 0.015; under setting [2], 0.0116 ± 0.003.

For the sequence UCCUGGAACAGCUUGCAUUGUAUAUAGUUA, the “pre-steady-state target cleavage rate” value amounted to 0.149 ± 0.017 under setting [1] and 0.00496 ± 0.0025 under setting [2].

Consider UCCUGGAUGUCGUUGCAUAGUCAUUUAGUUA, for which the “pre-steady-state target cleavage rate” value is 0.00441 ± 0.0039 under setting [1] and 0.00434 ± 0.0028 under setting [2].

UCCUGGAUGACCUUGCAUAGUAUUUAGUUA: the “pre-steady-state target cleavage rate” value under setting [1] came to 0.177 ± 0.023 and the “pre-steady-state target cleavage rate” value under setting [2] came to 0.0057 ± 0.0024.

With UCCUGGAUGUCCUUGCUUAGUAAUUAGUUA, the “pre-steady-state target cleavage rate” value under setting [1] amounted to 0.0235 ± 0.0061 and the “pre-steady-state target cleavage rate” value under setting [2] is 0.00598 ± 0.0019.

With UCCUGGAUGUCCUUGAAUAGUAUUUAGUUA, the “pre-steady-state target cleavage rate” value reads like this: under setting [1], 0.122 ± 0.023; under setting [2], 0.011 ± 0.0029.

As to UCCUGGAUGAGCUAGCUUAGUAUUUAGUUA, the “pre-steady-state target cleavage rate” value came out at 0.13 ± 0.012 under setting [1] and 0.00773 ± 0.0023 under setting [2].

For the sequence UCCUGGUACAGCUUGCAUAUAUUUAGUUA, the “pre-steady-state target cleavage rate” value under setting [1] is 0.035 ± 0.011 and the “pre-steady-state target cleavage rate” value under setting [2] came to 0.00493 ± 0.0024.

Regarding UCCUGGAUGUGCUAGCAUAGUAUUUAGUAA, the “pre-steady-state target cleavage rate” value under setting [1] was determined as 0.12 ± 0.017 and the “pre-steady-state target cleavage rate” value under setting [2] was 0.00339 ± 0.0027.

For UCCUGGAUGUGCUUGCAUAGUAUUUAUGUUA, the “pre-steady-state target cleavage rate” value was 0.109 ± 0.021 under setting [1] and 0.0053 ± 0.0027 under setting [2].

As for UCCUGGAUGUGCUUGCAUAGUGAUUUAGUUA, the “pre-steady-state target cleavage rate” value is 0.00833 ± 0.0042 under setting [1] and 0.007 ± 0.0031 under setting [2].

Take UCCUGGAUGUCGAAGCAUAGUAUUUUAGUUA: the “pre-steady-state target cleavage rate” value is, setting by setting: under setting [1], 0.0433 ± 0.01; under setting [2], 0.00324 ± 0.0028.

In the case of UCCUGGAUGUGCAUGCAAAGUAUUUAGUUA, the “pre-steady-state target cleavage rate” value runs as follows: under setting [1], 0.0175 ± 0.0048; under setting [2], 0.00933 ± 0.0024.

With UCCUGGAUGUCGAACCCAUAGUAUUUAGUUA, the “pre-steady-state target cleavage rate” value worked out at 0.0032 ± 0.0019 under setting [1] and 0.00424 ± 0.0023 under setting [2].

Consider UCCUGGUACUGCUUGCAUAGUAAUUAGUUA, for which the “pre-steady-state target cleavage rate” value reads like this: under setting [1], 0.169 ± 0.031; under setting [2], 0.00575 ± 0.0025.

For the sequence UCCUGGAUCAGCUUCGUUAGUAUUUAGUUA, the “pre-steady-state target cleavage rate” value reads like this: under setting [1], 0.0434 ± 0.0096; under setting [2], 0.00279 ± 0.0024.

For UCCUGGAUGUCGAAGGCAUAGUAUUUAGUUA, the “pre-steady-state target cleavage rate” value stood at 0.0371 ± 0.0065 under setting [1] and 0.00443 ± 0.0024 under setting [2].

Turning to UCCUGGAUGUCGUUGCAUAGUAUUUAGUGUA, the “pre-steady-state target cleavage rate” value by setting is: under setting [1], 0.17 ± 0.027; under setting [2], 0.00477 ± 0.0035.

On to UCCUGGAUGAGCUUGCUUACUAUUUAGUUA, for which the “pre-steady-state target cleavage rate” value reads like this: under setting [1], 0.0357 ± 0.0051; under setting [2], 0.00365 ± 0.0025.

On to UCCUGGAUGUCCUUGCAUAGAUUUUAGUUA, for which the “pre-steady-state target cleavage rate” value under setting [1] was determined as 0.0121 ± 0.0046 and the “pre-steady-state target cleavage rate” value under setting [2] was found to be 0.00402 ± 0.0018.

Take UCCUGGAUGUCGAAGUAUAGUAUUUAGUUA: the “pre-steady-state target cleavage rate” value amounted to 0.0142 ± 0.004 under setting [1] and 0.00325 ± 0.002 under setting [2].

For UCCUGGAUGUCCUUGCAUAGUAAUUAGUUA, the “pre-steady-state target cleavage rate” value under setting [1] was found to be 0.111 ± 0.019 and the “pre-steady-state target cleavage rate” value under setting [2] was 0.00618 ± 0.0018.

In the case of UCCUGGAUGAGCUUGCAAAGUAUUUAGUUA, the “pre-steady-state target cleavage rate” value was 0.0794 ± 0.011 under setting [1] and 0.00483 ± 0.0028 under setting [2].

Consider UCCUGGAUGUCGAGGCAUAGUAUUUAGUUA, for which the “pre-steady-state target cleavage rate” value runs as follows: under setting [1], 0.0728 ± 0.016; under setting [2], 0.00723 ± 0.0026.

In the case of UCCUGGUACAGCUUGCAUAGUCAUUUAGUUA, the “pre-steady-state target cleavage rate” value under setting [1] is 0.0147 ± 0.0072 and the “pre-steady-state target cleavage rate” value under setting [2] stood at 0.00451 ± 0.0041.

Regarding UCCUGCUACAGCUUGCAUAGUAUCUAGUUA, the “pre-steady-state target cleavage rate” value runs as follows: under setting [1], 0.265 ± 0.033; under setting [2], 0.00553 ± 0.0025.

For the sequence UCCUGGUACAGCUUGCAUAGAUAUUUAGUUA, the “pre-steady-state target cleavage rate” value came to 0.0243 ± 0.011 under setting [1] and 0.00568 ± 0.0026 under setting [2].
